Bioassay records deposited in PubChem BioAssay by National Center for Advancing Translational Sciences (NCATS).
Shown are actives, neighbours in structure and some others; about 2.3% of the full set was active somewhere.
Nrf2 activator: qHTS of Nrf2 Activators. 410,000 tested, 0.31% active. AREc32 ARE-luciferase reporter (MCF7-derived line), luminescence, 24 h. Potency, µM (titrated, usually from 46.1 µM), without a hit: at the highest dose activation, most hits filed as activators; also: potency is read from the fitted curve at half-maximal effect; % of control where 0% means no effect; nearly all actives have a fitted effect of over 65% in size
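Nrf2 activation is followed as ARE-luciferase induction in the AREc32 line after one day of compound treatment; luminescence is read with Steady-Glo.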
miR-21 act: qHTS Assay for Modulators of miRNAs and/orActivators of miR-21; HeLa miR-21 FLuc reporter, luciferase, 48 h; Potency, µM (top dose mostly 38.3 µM), inactives show at the highest dose activity change, positive = activation, hits mostly activators; 340,000 tested, under 10 active; AID 2288, 2010;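 also: % of control where 0% means no effect; miR-21 action dims this reporter so a rising signal means less miR-21 action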
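HeLa miR-21-FLuc reporter line, endogenous miR-21; 2000 cells/well in DMEM/10% FBS; compound titration up to ~40uM final, 48 h, 37 degree Celsius; luciferase detection reagent, 15 min lysis, CCD luminescence.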
Mito fusion yeast: qHTS Assay for Small Molecule Inhibitors of Mitochondrial Division or Activators of Mitochondrial Fusion | 320,000 tested, 0.23% active | S. cerevisiae fusion-defective mutant growth rescue, CellTiterGlo 48 h | AID 485298, 2010 | Potency, µM (doses to about 46.1 µM), for the others: at the top dose growth rescue (activation), usual class: activators; also: potency is read from the fitted curve at half-maximal effect; % of control where 0% means no effect; nearly all actives have a fitted effect of over 45% in size
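Growth-rescue viability read-out: after 48 h at the non-permissive 37C in glycerol/ethanol YPEG, yeast mitochondrial fusion mutants are measured by CellTiterGlo luminescence; compounds (23 nl pinned per well) restoring growth score as division inhibitors or fusion activators.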
A549 viability: Nrf2 qHTS screen for inhibitors: counterscreen for cytotoxicity. A549 ARE-Fluc cells, CellTiter-Fluor viability, 18-24 h. Potency, µM (highest dose often 46 µM), for the others: top-dose activity change, negative = cytotoxicity, most hits filed as inhibitors. 390,000 tested, 0.16% active. AID 504648, 2011; also: potency is read from the fitted curve at half-maximal effect; % is scaled to controls: 0 for no effect and ±100 for the full control effect
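Cytotoxicity counterscreen: CellTiter-Fluor fluorescence was measured in A549 ARE_Fluc cells after 18-24 h of compound exposure in a concentration series. The subsequent BugLite luminescent read reports ARE-luciferase activity.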
Nrf2 inh: Nrf2 qHTS screen for inhibitors. A549 ARE-Fluc reporter, luciferase luminescence, 18-24 h. Potency, µM (highest dose often 46 µM), for the others: top-dose activity change, negative = inhibition, most hits filed as inhibitors. 360,000 tested, 2.1% active; also: potency is read from the fitted curve at half-maximal effect; % is scaled to controls: 0 for no effect and ±100 for the full control effect; nearly all actives have a fitted effect of over 60% in size
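A549 ARE_Fluc cells (5000/well, 5% FBS OPTI-MEM) pre-incubated 2 h, then treated with compounds 18-24 h at 37C/5% CO2 in concentration-response. CellTiter-Fluor viability read first; BugLite luciferase luminescence after 15 min at room temperature gives Nrf2 activity.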
An asterisk follows results filed as active; u = inconclusive; x = not tested or not shown; [ ] = remark or other dose. Calls follow the shape of the dose curve; as a rule, active = well fitted curve in the direction sought with a large enough effect; inconclusive = small, poorly fitted or top-dose-only effect, or another doubt; inactive = no such curve, though single readings can be large; an effect the other way counts as inactive or inconclusive.

SMILES	Nrf2 activator	miR-21 act	Mito fusion yeast	A549 viability	Nrf2 inh
COc1ccccc1NS(=O)(=O)c1ccc2oc(SCc3ccc(F)cc3)nc2c1	3%	15%	3%	-17%	23µM*
COc1cc(CNc2ccc(N3CCOCC3)cc2)ccc1OCC(=O)NC(C)(C)C	3%	27%	-3%	-2%	16µM*
Cc1cc(C)nc(SC2c3cccc4cccc(c34)C2NS(=O)(=O)c2ccccc2)n1 (stereo unspecified)	6%	-4%	20µM*	-4%	u
O=C(Nc1ccc(S(=O)(=O)NC2=NCCCCC2)cc1)c1ccc(Cl)cc1Cl	-1%	x	10%	-10%	16µM*
COc1ccc(CCn2nnnc2C2(c3ccc(C)cc3)CC2)cc1	x	x	21µM*	x	x
O=C(/C=C/Nc1ccc(F)c(F)c1)c1cccs1	8.9µM*	-56%	-1%	0%	u
CC1(C2CC2)NC(=O)N(CC(=O)N2CCN(c3cccc(C(F)(F)F)c3)CC2)C1=O (stereo unspecified)	0%	x	x	-20%	12µM*
CC12CCC(C)(c3nc4ccccc4nc31)C2(C)C	0%	-1%	-2%	4%	4%
Cn1cc(CCNC(=O)CC2C(=O)NCCN2Cc2cccc(Oc3ccccc3)c2)cn1 (stereo unspecified)	0%	-3%	0%	6%	15µM*
CC(C)C(=O)N1CCN(c2ccc(NC(=O)c3ccc4c(c3)OCCO4)cc2)CC1	0%	5%	1%	-4%	-21%
Cc1ccccc1CS(=O)(=O)c1nnc([C@H](Cc2ccccc2)NC(=O)OC(C)(C)C)o1	-1%	u	-14%	-6%[1.84 µM]	23µM*
CCOc1cccc(C2C=C(c3ccc4c(c3)OCO4)NC(c3ccccc3F)N2)c1O (stereo unspecified)	x	x	x	-1%	3%
CCN(CC)S(=O)(=O)c1ccc(NC2CCCc3ccccc32)nc1 (stereo unspecified)	1%	-8%	0%	-13%	15µM*
Cc1ccc(C)c(N2CCN(C(=O)C3CCN(C(=O)c4cc5sccc5n4C)CC3)CC2)c1	0%	u	x	u	21µM*
CCCCNC(=S)NCCCc1cnc[nH]1	x	x	x	24%	8%
CC(=O)c1c(C)[nH]c(C(=O)Nc2cccc(C#N)c2)c1C	4%	-1%	0%	3%	u
CC(C)(C)OC(=O)NCC(=O)NNC(=O)c1nc2ccccc2[nH]1	x	x	x	7%	-5%
O=C(CCCCCN1CCN(c2ccccc2-c2ccccc2)CC1)NC1CCCc2ccccc21 (stereo unspecified)	x	x	-51%	x	x
COc1cc2oc3ccccc3c(=O)c2cc1OC	10µM*	-26%	-8%	-1%	7%
COc1ccc(C2c3c(nc(CCc4ccccc4)[nH]c3=O)Oc3ccc4ccccc4c32)cc1OC (stereo unspecified)	x	x	x	5%	6%
O=C(OCC1OC(n2cnc3c(N(C(=O)c4ccccc4)C(=O)c4ccccc4)ncnc32)C(O)C1F)c1ccccc1 (stereo unspecified)	7%	0%	0%	u	16µM*
Cc1ccc(COC(=O)c2cccc(S(=O)(=O)N3CCCCCC3)c2)cc1	0%	x	15%	-4%	-1%
COc1ccc(/C=N/NC(=O)c2ccc(CSc3nc(C)cc(C)n3)cc2)cc1O	6%	-8%	0%	-25%	21µM*
C=C(C)CNC(=S)NN=C1c2ccccc2-c2ccccc21	8%	1%	-9%	-6%	u
O=C(CCCn1c(=O)c2sccc2n(Cc2ccc(Cl)cc2)c1=O)NCc1ccc2c(c1)OCO2	5%	-9%	x	3%	4%
CN(C)C(=S)NC(=O)C(c1ccccc1)c1ccccc1	0%	-2%	-11%	-4%	15%
CN(CC(=O)Nc1ccc(Cl)c(C(F)(F)F)c1)C(=O)c1ccc(S(=O)(=O)N2CCOCC2)cc1	1%	x	x	-18%	u
